Data from PubChem BioAssay AID817 (Emory University Molecular Libraries Screening Center, 2007).
Among all 140,000 compounds or so, about 300 (0.21%) were called active.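 How the source made its calls: active means z-score above 3 at both the 24 hr and the 30 hr optical density reads; inactive means the rest, inconclusive results apart.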 For the sample, actives were picked, then their nearest neighbours and some compounds at random.

Assay: growth rescue of sdo1-depleted yeast, primary screen, S. cerevisiae, bone marrow failure model (AID 817);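 further: z-score against mean and SD of all compound wells on the same plate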
Settings: S. cerevisiae sdo1-depleted JHY4D growth rescue, at 10 µM, stronger effect = higher value, pdr5 snq2 efflux-pump mutant strain
[1] = OD600, measured here: growth rescue at 24 h

Row | SMILES | z-score (OD600 30 h) | z-score [1]
1 | O=C(COC(=O)c1cc(=O)[nH]c2ccccc12)Nc1nc(-c2cccc(Br)c2)cs1 | -0.47 (inactive) | -0.07
2 | COc1cc(OC)cc(C(=O)NCC(=O)OCc2csc(-c3ccccc3)n2)c1 | -0.49 (inactive) | -0.88
3 | CCOc1cc(NC(=S)NCCCOC)c(OCC)cc1NC(=O)c1ccco1 | 0.22 (inactive) | -0.09
4 | CCC(C)C(=O)Nc1cc([N+](=O)[O-])ccc1Cl (stereo unspecified) | 0.25 (inactive) | -0.26
5 | CS(=O)(=O)N(Cc1ccccc1)c1ccc(C(=O)NN=C2CCCCCC2)cc1 | -0.22 (inactive) | -0.83
6 | Cc1c(Cl)cccc1NC(=O)Nc1ccc(C(=O)N2CCCC2)cc1 | 0.9 (inactive) | -0.18
7 | N#C/C(=C\C1=C(N2CCOCC2)C(=C\c2ccccc2)/CC1)C(=O)Nc1ccccc1F | 0.41 (inactive) | 2.72
8 | COc1ccc(C(=O)NC2(C(F)(F)F)NC(=O)N(CCCc3ccccc3)C2=O)c(OC)c1OC (stereo unspecified) | -0.49 (inactive) | 0.17
9 | Cc1cccc(N=C2NN=C(c3c[nH]c4ccccc34)CS2)c1 | -1 (inactive) | -0.78
10 | COc1ccc(-c2noc(-c3cccc(OC)c3OC)n2)cc1OC | 0.11 (inactive) | 0.39
11 | CCOC(=O)C1CCN(C(=O)c2ccccc2N(C)S(=O)(=O)c2ccccc2)CC1 | 0.01 (inactive) | -0.21
12 | O=C(NCc1cccs1)C(=O)NCC1OCCCN1S(=O)(=O)c1ccc(F)cc1 (stereo unspecified) | -0.71 (inactive) | -1.35
13 | Cc1ccc(S(=O)(=O)C2C(=O)NC3(C)CC2c2ccccc2O3)cc1 (stereo unspecified) | 0.78 (inactive) | 0.14
14 | CCc1ccccc1NC(=O)CN(C)C(=O)COc1ccc(C)nc1[N+](=O)[O-] | -0.39 (inactive) | -0.24
15 | COc1ccc2c(CN3CCN(S(=O)(=O)c4cccs4)CC3)cc(=O)oc2c1 | -1.29 (inactive) | -1.27
16 | CCOc1cccc2c1OC1(CCCCC1)N1N=C(c3cccnc3)CC21 (stereo unspecified) | 13.5 (active) | 3.28
17 | CC(=O)COc1ccc2c(-c3ccccc3)cc(=O)oc2c1 | -0.11 (inactive) | -0.39
18 | Cc1sc2nc(CC(N)=O)[nH]c(=O)c2c1-c1ccccc1 | 0.91 (inactive) | 0.6
19 | O=C(N/N=C/c1ccc2c(c1)OCO2)c1ccc(Cn2cc([N+](=O)[O-])cn2)o1 | 0.69 (inactive) | -0.21
20 | CN1CCN(C(=O)/C(=C\c2cccs2)NC(=O)c2cccs2)CC1 | 0.48 (inactive) | 0.2
21 | O=C(NN1C(=O)C2C3C=CC(O3)C2C1=O)c1ccncc1 (stereo unspecified) | 0.24 (inactive) | -0.88
22 | CC(=O)NS(=O)(=O)c1ccc(NC(=O)C2C3C=CC(C3)C2C(=O)O)cc1 (stereo unspecified) | -0.71 (inactive) | -0.47
23 | CC(C)CNC(=O)CC(NCC(C)C)C(=O)O (stereo unspecified) | 0.7 (inactive) | 0.56
24 | Cc1cccc2cc(CN(Cc3cccs3)C(=S)NCc3ccco3)c(=O)[nH]c12 | -0.84 (inactive) | -0.86
25 | CC(NC(=O)COC(=O)C1CCN(S(=O)(=O)c2ccccc2C(F)(F)F)CC1)c1ccccc1 (stereo unspecified) | 1.2 (inactive) | 1.46
26 | Cc1cc(C)cc(NC(=S)NCc2ccc(F)cc2)c1 | -0.44 (inactive) | -0.91
27 | O=C(N/N=C\c1ccc(Br)cc1)c1ccc(Cn2cccn2)o1 | 0.87 (inactive) | -0.05

Row | SMILES | z-score (OD600 30 h) | z-score [1]
28 | CCOC(=O)C(C)Sc1nnc(CSc2nc3nc(C)cc(C)n3n2)o1 (stereo unspecified) | 0.4 (inactive) | 0.13
29 | Cc1ccc(C)c(OCC(=O)N2CCN(C(=O)c3ccco3)CC2)c1 | 2.17 (inactive) | 2
30 | Cc1ccc(Nc2cc(C)nc3c(C)ccc([N+](=O)[O-])c23)cc1 | -2.1 (inactive) | -1.28
31 | COc1cc(OC)nc(NC(=O)CCl)n1 | -0.13 (inactive) | -1.15
32 | N#Cc1ccccc1NC(=O)COc1c(Br)cc(Br)c2cccnc12 | 0.47 (inactive) | 2.32
33 | COc1ccc(/C=C/C(=O)OCC(=O)NCc2cccs2)cc1OC | 1.04 (inactive) | 0.67
34 | Cc1cccc(Nc2nc3c(S(=O)(=O)c4ccccc4)nnn3c3ccccc23)c1C | 2.09 (inactive) | 3.12
35 | O=C(c1ccc(S(=O)(=O)c2ccccc2)cc1)N1CCCCCC1 | 1.85 (inactive) | 2.69
36 | CC(=O)Nc1ccc(S(=O)(=O)NC2(C(F)(F)F)C(=O)Nc3c2c(=O)[nH]c(=O)n3Cc2ccccc2)cc1 (stereo unspecified) | 0.9 (inactive) | -0.08
37 | COC(=O)Cc1ccc(OCC(=O)Nc2ccc(OC(F)(F)F)cc2)cc1 | 0.38 (inactive) | 0.19
38 | C=CCNC(=O)c1ccccc1NC(=O)c1ccc(Cl)c(S(=O)(=O)Nc2cccc(C)c2C)c1 | -0.47 (inactive) | 0.23
39 | O=C(O)c1ccc(N=NN2CCOCC2)cc1 | -0.02 (inactive) | -0.59
40 | Cc1ccc(S/C(=N\S(=O)(=O)c2ccc(Cl)cc2)c2ccccc2)cc1 | -0.79 (inactive) | -1.13
41 | N/C(=N\OC(=O)N1c2ccccc2Sc2ccccc21)c1ccc(Br)cc1 | -1.34 (inactive) | -1.41
42 | COC(=O)c1cc(C(=O)N(Cc2ccccc2)c2ccccn2)cc([N+](=O)[O-])c1 | -0.07 (inactive) | -0.08
43 | O=C(CSc1nc2ccccc2c(=O)n1CCCO)N1CCc2ccccc21 | -1.29 (inactive) | -0.81
44 | O=C(COC(=O)/C=C/c1cccc(Cl)c1)NCCc1ccccc1 | 3.39 (active) | 3.67
45 | C=CCn1c(SCc2ccc(Cl)c(Cl)c2)nnc1C(CO)NC(=O)c1ccc(OC)cc1 (stereo unspecified) | 0.22 (inactive) | -0.41
46 | COc1ccc(C(=O)NNS(=O)(=O)c2ccc(C)cc2)cc1 | -0.36 (inactive) | -1.37
47 | Cc1ccn(-c2cccc(-n3ccc(C)n3)n2)n1 | -0.06 (inactive) | -0.3
48 | NC(=S)N/N=C/c1coc2cc(Cl)ccc2c1=O | -1.25 (inactive) | -1.16
49 | COc1ccccc1OCc1ccc(C(=O)N2CCN(C)CC2)o1 | 0.86 (inactive) | 0.24
50 | CN(C)/C(=N\OC(=O)c1ccccc1)c1nonc1N | -0.17 (inactive) | 0.24
51 | C=CCN1C(=O)C(Cc2ccc(OCC)cc2)SC1=Nc1ccc(C(=O)O)cc1 (stereo unspecified) | -0.13 (inactive) | -0.75
52 | CC(C)CC(CO)N1CCN(C(=O)c2ccc(Cl)cc2Cl)CCC1=O (stereo unspecified) | 0.36 (inactive) | -0.56
53 | COC(=O)c1onc(-c2c(OC)cc(OC)cc2OC)c1C(=O)OC | 0.49 (inactive) | 0.26
